# Test results taken from PubChem BioAssay (EPA / NIEHS).
# Inconclusive results are not listed. Calls of active or inactive are those of the source. Rule for the calls: active = hit-call score of the fitted dose curve at least 0.9, where 1 is the maximum; inconclusive = response in the unintended direction; inactive = score below 0.9.
# Legend:
# [1] = biological target: human Casein Kinase 1-delta (CK1D), CSNK1D (gene 1453) (UniProt P48730); assay: NVS_ENZ_hCK1D: NovaScreen (NVS) Enzymatic Assay for human Casein Kinase 1-delta (CK1D) (AID 2283148)
# Procedure, shortened: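 Recombinant human CK1-delta, cell-free; fluorescent substrate with electrophoretic mobility-shift separation of product, read 1 h after dosing. Single 25 uM duplicate screen, then concentration-response up to 50 uM; loss of signal vs DMSO.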
# [2] = biological target: human Colony Stimulating Factor 1 Receptor (CSF1R), CSF1R (gene 1436) (UniProt P07333); assay: NVS_ENZ_hCSF1R: NovaScreen (NVS) Enzymatic Assay for human Colony Stimulating Factor 1 Receptor (CSF1R) (AID 2283150)
# Procedure, shortened: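 Compounds screened in duplicate at 25 uM, then concentration-response (top 50 uM) for those passing threshold such as 30% inhibition; recombinant CSF1R activity measured 1 h post-dosing via fluorescent substrate/product mobility-shift separation, loss of signal versus DMSO.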
# [3] = biological target: human Epidermal Growth Factor Receptor (EGFR), EGFR (gene 1956) (UniProt P00533); assay: NVS_ENZ_hEGFR: NovaScreen (NVS) Enzymatic Assay for human Epidermal Growth Factor Receptor (EGFR) (AID 2283151)
# Procedure, shortened: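 Cell-free kinase assay, fluorescence plus electrophoretic mobility shift separating substrate and product, read 1 hour after dosing; loss of signal vs DMSO. Duplicate screen at 25 uM, then concentration-response to 50 uM.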
# [4] = biological target: human Dual Specificity Protein Phosphatase 3 (DUSP3), DUSP3 (gene 1845) (UniProt P51452); assay: NVS_ENZ_hDUSP3: NovaScreen (NVS) Enzymatic Assay for human Dual Specificity Protein Phosphatase 3 (DUSP3) (AID 2283152);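 note: phosphatase activity of recombinant human DUSP3 on a fluorogenic substrate without cells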
# Procedure, shortened: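 Cell-free fluorescence-intensity enzyme activity assay with recombinant protein and substrate; loss of signal fitted relative to DMSO baseline. Primary screen in duplicate at 25 uM, actives then run in concentration series; measured 0 h after dosing.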
# [5] = biological target: human Elastase, ELANE (gene 1991) (UniProt P08246); assay: NVS_ENZ_hElastase: NovaScreen (NVS) Enzymatic Assay for human Elastase (AID 2283153)
# Procedure, shortened: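 Concentration-response to 50 uM max, run singly for chemicals passing a threshold (e.g., 30% inhibition) in a duplicate 25 uM single-point screen. Neutrophil-derived human elastase, absorbance read-out of enzyme activity at 1.5 h; DMSO baseline.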
# [6] = biological target: human Ephrin type-B Receptor 2 (EphB2), EPHB2 (gene 2048) (UniProt P29323); assay: NVS_ENZ_hEphB2: NovaScreen (NVS) Enzymatic Assay for human Ephrin type-B Receptor 2 (EphB2) (AID 2283156)
# Procedure, shortened: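 Compounds were first tested in duplicate at 25 uM, with hits rerun singly in concentration series up to 50 uM. Enzyme activity on fluorescent substrate was read at 1 h by mobility-shift separation, scored as signal loss relative to DMSO.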
# [7] = biological target: human Ephrin type-A Receptor 1 (EphA1), EPHA1 (gene 2041) (UniProt P21709); assay: NVS_ENZ_hEphA1: NovaScreen (NVS) Enzymatic Assay for human Ephrin type-A Receptor 1 (EphA1) (AID 2283158);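 note: activity is signal loss versus DMSO meaning EphA1 kinase inhibition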
# Procedure, shortened: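 Chemicals first tested in duplicate at 25 uM against recombinant EphA1 with a fluorescent substrate; those passing threshold went to singleton dose-response topping at 50 uM. Activity read 1 h later as mobility-shift fluorescence, loss of signal relative to DMSO.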
# [8] = biological target: human Fibroblast Growth Factor Receptor 1 (FGFR1), FGFR1 (gene 2260) (UniProt P11362); assay: NVS_ENZ_hFGFR1: NovaScreen (NVS) Enzymatic Assay for human Fibroblast Growth Factor Receptor 1 (FGFR1) (AID 2283159);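 for AC50: hits lower the signal so potencies describe inhibitors of the kinase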
# Procedure, shortened: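 Cell-free recombinant kinase with fluorescent substrate, product separated by electrophoretic mobility shift; read 1 hour after dosing, loss of signal relative to DMSO. Initial screen in duplicate at 25 uM, actives followed in concentration series.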
# [9] = biological target: Protein deacetylase HDAC6 (Homo sapiens) (UniProt Q9UBN7); assay: NVS_ENZ_hHDAC6: NovaScreen (NVS) Enzymatic Assay for human Histone Deacetylase 6 (HDAC6) (AID 2283164)
# Procedure, shortened: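 Concentration-response runs up to 50 uM followed a duplicate 25 uM single-point screen. Deacetylase activity of recombinant human HDAC6 read by fluorescence after 1 h, with mobility-shift separation of substrate and product; DMSO as baseline.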
# [10] = biological target: Glycogen synthase kinase-3 beta (Homo sapiens) (UniProt P49841); assay: NVS_ENZ_hGSK3b: NovaScreen (NVS) Enzymatic Assay for human Glycogen Synthase Kinase-3 beta (GSK3b) (AID 2283165)
# Procedure, shortened: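 Recombinant enzyme with specific fluorescent substrate, 1 h, product separated by electrophoretic mobility shift. Primary duplicate screen at 25 uM; actives (e.g. 30% inhibition) followed in singleton concentration-response to 50 uM. Signal loss fitted versus DMSO.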
# [11] = biological target: human IkappaB Kinase alpha (IKKa), CHUK (gene 1147) (UniProt O15111); assay: NVS_ENZ_hIKKa: NovaScreen (NVS) Enzymatic Assay for human IkappaB Kinase alpha (IKKa) (AID 2283167)
# Procedure, shortened: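 Compounds first run in duplicate at 25 uM, those meeting threshold (e.g. 30% inhibition) retested to maximum 50 uM. Enzyme activity of recombinant IKKa measured by fluorescence with electrophoretic mobility shift separation, 1 hour post-dosing, DMSO baseline.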
# [12] = biological target: human Insulin Receptor (InsR), INSR (gene 3643) (UniProt P06213); assay: NVS_ENZ_hInsR: NovaScreen (NVS) Enzymatic Assay for human Insulin Receptor (InsR) (AID 2283168)
# Procedure, shortened: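 Cell-free enzyme assay read 1 h post-dose by fluorescence after substrate/product mobility-shift separation. Duplicate 25 uM primary screen, then singleton concentration-response up to 50 uM for compounds passing threshold; loss of signal vs DMSO.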
# [13] = biological target: human Esterase Plasma (ES), BCHE (gene 590) (UniProt P06276); assay: NVS_ENZ_hES: NovaScreen (NVS) Enzymatic Assay for human Esterase Plasma (ES) (AID 2283157)
# Procedure, shortened: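 Screening ran at 25 uM in duplicate, followed by singleton concentration series reaching 50 uM for actives. Human plasma protein, colorimetric detection, 0.25 h exposure, DMSO negative control.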
# [14] = biological target: Histone deacetylase 3 (Homo sapiens) (UniProt O15379); assay: NVS_ENZ_hHDAC3: NovaScreen (NVS) Enzymatic Assay for human Histone Deacetylase 3 (HDAC3) (AID 2283163)
# Procedure, shortened: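 Cell-free enzyme format: loss of fluorescent product after mobility-shift separation, 1 h incubation, recombinant human HDAC3. Single 25 uM duplicate screen first, then concentration series to a 50 uM top for hits; DMSO as baseline.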
# [15] = biological target: human LYN Proto-Oncogene, Src family Tyrosine Kinase (LynA), LYN (gene 4067) (UniProt P07948); assay: NVS_ENZ_hLynA: NovaScreen (NVS) Enzymatic Assay for human LYN Proto-Oncogene, Src family Tyrosine Kinase (LynA) (AID 2283173)
# Procedure, shortened: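 Recombinant kinase with fluorescent substrate; product separated from substrate by electrophoretic mobility shift and read 1 h after dosing. Duplicate screen at 25 uM, then concentration-response up to 50 uM; activity scored as signal loss against DMSO.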
# [16] = biological target: human Ephrin type-A Receptor 2 (EphA2), EPHA2 (gene 1969) (UniProt P29317); assay: NVS_ENZ_hEphA2: NovaScreen (NVS) Enzymatic Assay for human Ephrin type-A Receptor 2 (EphA2) (AID 2283155)
# Procedure, shortened: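 Enzyme activity of recombinant EphA2 read by fluorescence after mobility-shift separation, 1 h after dosing. Chemicals first tested at 25 uM (duplicate); those passing threshold run as concentration series, top 50 uM, single replicate, relative to DMSO.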
# [17] = biological target: human Janus Kinase 2 (Jak2), JAK2 (gene 3717) (UniProt O60674); assay: NVS_ENZ_hJak2: NovaScreen (NVS) Enzymatic Assay for human Janus Kinase 2 (Jak2) (AID 2283169)
# Procedure, shortened: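 Single-point duplicate screen at 25 uM, with hits run in concentration series to a 50 uM top dose. Substrate-product separation by mobility shift with fluorescence detection, 1 h post-dosing; DMSO baseline.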
# [18] = biological target: human c-Jun N-terminal Kinases (JNK2), MAPK9 (gene 5601) (UniProt P45984); assay: NVS_ENZ_hJNK2: NovaScreen (NVS) Enzymatic Assay for human c-Jun N-terminal Kinases (JNK2) (AID 2283171)
# Procedure, shortened: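 Chemicals first tested in duplicate at 25 uM, then in singleton concentration series up to 50 uM, against extracted JNK2 enzyme. Activity loss read by fluorescence with mobility-shift separation 1 h post-dose; DMSO baseline.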
# [19] = biological target: human Caspase 8 (CASP8), CASP8 (gene 841) (UniProt Q14790); assay: NVS_ENZ_hCASP8: NovaScreen (NVS) Enzymatic Assay for human Caspase 8 (CASP8) (AID 2283146)
# Procedure, shortened: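 The primary screen tested compounds in duplicate at a single 25 uM concentration, with actives followed up in concentration series. Activity of recombinant (E. coli) protease was measured by fluorescence 1 h post-dose, as signal loss against DMSO.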
# [20] = biological target: human FYN Proto-Oncogene, Src family Tyrosine Kinase (Fyn), FYN (gene 2534) (UniProt P06241); assay: NVS_ENZ_hFyn: NovaScreen (NVS) Enzymatic Assay for human FYN Proto-Oncogene, Src family Tyrosine Kinase (Fyn) (AID 2283161)
# Procedure, shortened: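 Cell-free kinase activity read by fluorescence after mobility-shift separation of substrate and product, 1 h post-dose. Initial single concentration 25 uM in duplicate, then concentration-response follow-up; DMSO baseline.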
# human IkappaB Kinase alpha (IKKa), CHUK (gene 1147), sequence (O15111 whole entry, looked up): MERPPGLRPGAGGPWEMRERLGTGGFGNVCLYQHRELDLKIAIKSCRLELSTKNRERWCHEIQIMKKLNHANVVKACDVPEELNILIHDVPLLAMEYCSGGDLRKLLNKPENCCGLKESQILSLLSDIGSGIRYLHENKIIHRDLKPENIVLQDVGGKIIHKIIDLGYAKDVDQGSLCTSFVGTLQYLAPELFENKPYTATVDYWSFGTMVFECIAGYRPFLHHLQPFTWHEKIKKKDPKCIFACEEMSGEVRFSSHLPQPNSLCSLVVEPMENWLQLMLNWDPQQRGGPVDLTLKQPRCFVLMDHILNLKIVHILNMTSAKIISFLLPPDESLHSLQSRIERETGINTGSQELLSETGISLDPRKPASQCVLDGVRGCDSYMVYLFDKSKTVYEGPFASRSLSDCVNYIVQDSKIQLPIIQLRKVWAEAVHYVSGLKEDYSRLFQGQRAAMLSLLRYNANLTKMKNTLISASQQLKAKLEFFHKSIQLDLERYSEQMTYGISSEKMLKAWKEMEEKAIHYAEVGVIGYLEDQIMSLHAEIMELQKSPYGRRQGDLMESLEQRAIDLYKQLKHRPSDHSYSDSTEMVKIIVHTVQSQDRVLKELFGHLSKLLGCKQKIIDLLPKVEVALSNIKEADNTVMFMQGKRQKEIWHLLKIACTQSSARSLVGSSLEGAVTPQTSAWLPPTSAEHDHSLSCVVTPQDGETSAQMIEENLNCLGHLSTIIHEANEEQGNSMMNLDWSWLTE
# human Esterase Plasma (ES), BCHE (gene 590), sequence (P06276 whole entry, looked up): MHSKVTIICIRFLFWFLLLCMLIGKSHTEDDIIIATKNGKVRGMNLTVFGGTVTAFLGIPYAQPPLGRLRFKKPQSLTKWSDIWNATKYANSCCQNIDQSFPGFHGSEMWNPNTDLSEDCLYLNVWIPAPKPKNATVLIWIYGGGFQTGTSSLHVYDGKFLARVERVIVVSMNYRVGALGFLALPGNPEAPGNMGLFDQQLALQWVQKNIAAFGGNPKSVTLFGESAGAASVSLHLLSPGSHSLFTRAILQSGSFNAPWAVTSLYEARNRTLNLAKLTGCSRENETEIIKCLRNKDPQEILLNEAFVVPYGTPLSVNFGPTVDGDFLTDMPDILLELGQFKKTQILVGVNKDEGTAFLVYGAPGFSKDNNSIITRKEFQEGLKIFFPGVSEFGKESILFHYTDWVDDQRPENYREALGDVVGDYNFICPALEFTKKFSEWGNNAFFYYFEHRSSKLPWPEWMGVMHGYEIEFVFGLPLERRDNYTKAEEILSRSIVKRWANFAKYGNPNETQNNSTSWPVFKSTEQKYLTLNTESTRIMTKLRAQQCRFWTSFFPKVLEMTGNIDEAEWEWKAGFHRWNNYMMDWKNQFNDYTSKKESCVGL
# human Fibroblast Growth Factor Receptor 1 (FGFR1), FGFR1 (gene 2260), sequence (P11362 whole entry, looked up): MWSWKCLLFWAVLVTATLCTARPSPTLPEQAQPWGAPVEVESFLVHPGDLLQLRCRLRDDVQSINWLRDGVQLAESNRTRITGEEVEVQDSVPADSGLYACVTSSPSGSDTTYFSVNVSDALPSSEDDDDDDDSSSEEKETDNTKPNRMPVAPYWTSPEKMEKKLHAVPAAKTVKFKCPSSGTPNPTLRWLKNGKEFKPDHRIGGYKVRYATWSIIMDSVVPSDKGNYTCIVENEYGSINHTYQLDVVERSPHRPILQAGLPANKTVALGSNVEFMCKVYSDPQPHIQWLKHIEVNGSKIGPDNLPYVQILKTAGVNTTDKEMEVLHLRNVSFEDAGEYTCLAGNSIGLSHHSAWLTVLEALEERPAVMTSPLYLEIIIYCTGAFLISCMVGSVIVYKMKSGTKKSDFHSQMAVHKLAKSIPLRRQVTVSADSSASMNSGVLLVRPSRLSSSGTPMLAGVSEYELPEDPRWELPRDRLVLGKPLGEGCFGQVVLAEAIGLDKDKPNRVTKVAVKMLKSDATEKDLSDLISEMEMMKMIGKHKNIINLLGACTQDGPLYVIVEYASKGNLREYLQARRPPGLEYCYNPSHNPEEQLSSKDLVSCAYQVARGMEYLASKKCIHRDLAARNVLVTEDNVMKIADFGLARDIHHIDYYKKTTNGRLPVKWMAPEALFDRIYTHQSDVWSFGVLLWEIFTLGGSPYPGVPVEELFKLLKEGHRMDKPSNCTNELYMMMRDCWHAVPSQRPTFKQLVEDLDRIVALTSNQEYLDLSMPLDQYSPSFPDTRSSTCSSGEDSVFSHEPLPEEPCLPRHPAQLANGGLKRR
# human Ephrin type-A Receptor 1 (EphA1), EPHA1 (gene 2041), sequence (P21709 whole entry, looked up): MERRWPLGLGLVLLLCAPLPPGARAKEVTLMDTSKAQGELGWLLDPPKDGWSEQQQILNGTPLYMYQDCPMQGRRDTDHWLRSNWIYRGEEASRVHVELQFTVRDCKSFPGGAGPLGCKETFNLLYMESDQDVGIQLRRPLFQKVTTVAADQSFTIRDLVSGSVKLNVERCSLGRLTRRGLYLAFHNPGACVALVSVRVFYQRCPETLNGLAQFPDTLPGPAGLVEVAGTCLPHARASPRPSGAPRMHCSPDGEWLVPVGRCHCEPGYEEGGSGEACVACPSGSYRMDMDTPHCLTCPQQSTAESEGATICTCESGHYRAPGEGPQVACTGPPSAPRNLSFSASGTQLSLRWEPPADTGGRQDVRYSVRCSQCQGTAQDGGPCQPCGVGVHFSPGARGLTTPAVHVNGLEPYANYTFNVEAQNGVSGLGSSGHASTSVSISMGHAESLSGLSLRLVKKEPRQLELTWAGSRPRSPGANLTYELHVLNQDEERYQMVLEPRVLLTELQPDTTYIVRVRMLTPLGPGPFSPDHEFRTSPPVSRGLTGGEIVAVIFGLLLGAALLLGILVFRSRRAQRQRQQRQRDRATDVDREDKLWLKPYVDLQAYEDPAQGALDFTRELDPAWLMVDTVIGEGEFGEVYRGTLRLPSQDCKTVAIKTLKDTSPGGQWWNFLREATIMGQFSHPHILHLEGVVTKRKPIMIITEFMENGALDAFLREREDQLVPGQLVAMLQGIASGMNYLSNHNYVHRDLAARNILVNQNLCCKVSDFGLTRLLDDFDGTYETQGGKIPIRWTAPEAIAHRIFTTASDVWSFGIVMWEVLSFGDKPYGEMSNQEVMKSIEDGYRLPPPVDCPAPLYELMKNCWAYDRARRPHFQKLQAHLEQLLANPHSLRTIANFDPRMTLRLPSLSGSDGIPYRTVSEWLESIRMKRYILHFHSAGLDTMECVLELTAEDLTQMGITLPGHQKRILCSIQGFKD
# human Colony Stimulating Factor 1 Receptor (CSF1R), CSF1R (gene 1436), sequence (P07333 whole entry, looked up): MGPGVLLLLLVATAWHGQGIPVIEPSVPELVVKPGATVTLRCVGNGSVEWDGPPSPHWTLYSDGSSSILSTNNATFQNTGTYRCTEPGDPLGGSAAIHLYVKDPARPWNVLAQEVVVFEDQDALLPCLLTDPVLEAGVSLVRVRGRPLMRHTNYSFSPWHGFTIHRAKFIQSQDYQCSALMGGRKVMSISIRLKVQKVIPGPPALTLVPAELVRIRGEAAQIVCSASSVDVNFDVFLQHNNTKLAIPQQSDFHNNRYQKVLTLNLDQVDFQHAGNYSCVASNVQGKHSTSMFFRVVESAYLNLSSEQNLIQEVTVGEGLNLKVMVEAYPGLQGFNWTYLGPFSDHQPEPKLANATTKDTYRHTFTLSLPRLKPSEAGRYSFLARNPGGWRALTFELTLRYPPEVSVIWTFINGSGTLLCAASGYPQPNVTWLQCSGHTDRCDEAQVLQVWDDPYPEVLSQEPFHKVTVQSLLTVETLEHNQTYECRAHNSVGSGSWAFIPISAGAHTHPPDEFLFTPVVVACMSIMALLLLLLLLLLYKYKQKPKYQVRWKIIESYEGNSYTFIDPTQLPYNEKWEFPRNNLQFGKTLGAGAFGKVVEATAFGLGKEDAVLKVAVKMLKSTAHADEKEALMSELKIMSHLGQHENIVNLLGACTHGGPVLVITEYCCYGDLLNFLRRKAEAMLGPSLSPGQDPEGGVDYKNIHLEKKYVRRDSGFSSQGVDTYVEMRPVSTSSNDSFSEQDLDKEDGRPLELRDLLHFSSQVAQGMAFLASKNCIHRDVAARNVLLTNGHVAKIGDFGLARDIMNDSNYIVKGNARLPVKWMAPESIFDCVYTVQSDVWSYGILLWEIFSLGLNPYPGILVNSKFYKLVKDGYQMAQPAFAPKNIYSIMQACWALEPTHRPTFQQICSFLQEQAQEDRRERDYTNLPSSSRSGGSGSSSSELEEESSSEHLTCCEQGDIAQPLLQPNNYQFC
# human c-Jun N-terminal Kinases (JNK2), MAPK9 (gene 5601), sequence (P45984 whole entry, looked up): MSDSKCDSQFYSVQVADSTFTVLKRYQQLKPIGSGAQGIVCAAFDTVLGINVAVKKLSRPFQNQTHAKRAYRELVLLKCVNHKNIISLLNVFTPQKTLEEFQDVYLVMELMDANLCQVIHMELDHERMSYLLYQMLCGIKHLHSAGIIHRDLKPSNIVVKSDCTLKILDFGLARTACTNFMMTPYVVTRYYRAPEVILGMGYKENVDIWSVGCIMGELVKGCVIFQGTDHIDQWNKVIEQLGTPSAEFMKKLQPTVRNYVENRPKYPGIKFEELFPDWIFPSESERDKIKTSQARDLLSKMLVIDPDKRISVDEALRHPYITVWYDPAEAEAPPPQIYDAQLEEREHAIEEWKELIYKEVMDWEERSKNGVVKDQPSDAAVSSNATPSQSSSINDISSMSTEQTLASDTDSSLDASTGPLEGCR
# human Dual Specificity Protein Phosphatase 3 (DUSP3), DUSP3 (gene 1845), sequence (P51452 whole entry, looked up): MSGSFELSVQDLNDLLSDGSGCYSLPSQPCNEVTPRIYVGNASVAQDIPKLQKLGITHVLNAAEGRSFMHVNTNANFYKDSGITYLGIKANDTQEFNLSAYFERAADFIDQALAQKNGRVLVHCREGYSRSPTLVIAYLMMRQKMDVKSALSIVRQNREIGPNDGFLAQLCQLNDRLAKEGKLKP
# human Elastase, ELANE (gene 1991), sequence (P08246 whole entry, looked up): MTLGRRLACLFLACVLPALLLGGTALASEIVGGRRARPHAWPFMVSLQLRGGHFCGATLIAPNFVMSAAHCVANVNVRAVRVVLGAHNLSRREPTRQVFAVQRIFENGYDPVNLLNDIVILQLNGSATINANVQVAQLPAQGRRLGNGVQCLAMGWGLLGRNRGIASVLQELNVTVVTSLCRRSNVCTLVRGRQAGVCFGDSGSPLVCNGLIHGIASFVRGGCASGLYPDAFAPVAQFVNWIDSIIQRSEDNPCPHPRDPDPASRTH
compound,measurement,setting,value
CCCCCCCCCCCCc1cccc(S(=O)(=O)O)c1,AC50,[1],28.6 µM (active)
same,AC50,[2],17.3 µM (active)
same,AC50,[3],19.6 µM (active)
same,AC50,[4],16.8 µM (active)
same,AC50,[5],26.7 µM (active)
same,outcome,[6],inactive
same,AC50,[7],32.9 µM (active)
same,AC50,[8],11.4 µM (active)
same,AC50,[9],13.7 µM (active)
same,AC50,[10],25.3 µM (active)
same,AC50,[11],40.9 µM (active)
Cc1cc(C)cc(C)c1,outcome,[12],inactive
C=C(C)C(=O)OCC(CC)CCCC (configuration not stated),outcome,[7],inactive
Clc1cccc(Cl)c1Cl,outcome,[3],inactive
same,outcome,[7],inactive
same,outcome,[8],inactive
same,outcome,[11],inactive
CCOP(=O)(OCC)OC(=CCl)c1ccc(Cl)cc1Cl,AC50,[13],1.22 µM (active)
same,outcome,[7],inactive
COc1ccccc1N,outcome,[7],inactive
Oc1cc(Cl)c(Cl)cc1Cl,outcome,[14],inactive
same,outcome,[10],inactive
CCOC(=O)C(SP(=S)(OC)OC)c1ccccc1 (configuration not stated),AC50,[4],18.7 µM (active)
same,AC50,[13],4.29 µM (active)
COc1nn(C(=O)NS(=O)(=O)c2ccccc2OC(F)(F)F)c(=O)n1C,outcome,[8],inactive
CC(C)(C#N)N=NC(C)(C)C#N,outcome,[7],inactive
CCOC(=O)CCN(SN(C)C(=O)Oc1cccc2c1OC(C)(C)C2)C(C)C,AC50,[4],9.03 µM (active)
same,AC50,[13],14 µM (active)
same,AC50,[7],4.87 µM (active)
OCCN(CCO)CCO,outcome,[15],inactive
CCOP(=S)(OCC)OP(=S)(OCC)OCC,AC50,[4],17 µM (active)
same,AC50,[13],2.56 µM (active)
CNC(=O)CSP(=O)(OC)OC,outcome,[7],inactive
Clc1cccc(Cl)c1,outcome,[10],inactive
CCCCCCCCCCCCOS(=O)(=O)O,AC50,[3],36.5 µM (active)
same,AC50,[16],40.8 µM (active)
same,AC50,[8],13.9 µM (active)
same,outcome,[9],inactive
N#Cc1cccnc1,outcome,[2],inactive
same,outcome,[16],inactive
same,outcome,[7],inactive
same,outcome,[8],inactive
same,outcome,[9],inactive
same,outcome,[10],inactive
same,outcome,[11],inactive
same,outcome,[12],inactive
same,outcome,[17],inactive
same,outcome,[18],inactive
CCCCC(CC)COC(=O)Cl (configuration not stated),outcome,[7],inactive
c1ccc(-c2cccc(-c3ccccc3)c2)cc1,AC50,[7],2.51 µM (active)
O=S(=O)(c1ccc(Cl)cc1)c1cc(Cl)c(Cl)cc1Cl,outcome,[7],inactive
Nc1ccc(N)cc1,outcome,[13],inactive
same,outcome,[7],inactive
CC(C)(C)c1ccccc1O,outcome,[10],inactive
CC(C)O.CC(C)O.OCCN(CCO)CCO.OCCN(CCO)CCO.[Ti],AC50,[19],1.13 µM (active)
same,AC50,[1],10.8 µM (active)
same,AC50,[4],10.3 µM (active)
same,outcome,[7],inactive
same,AC50,[8],1.9 µM (active)
same,AC50,[20],0.0034 µM (active)
same,AC50,[10],0.00229 µM (active)
same,outcome,[18],inactive
Cc1cc(C(C)(C)c2ccc(O)c(C)c2)ccc1O,AC50,[4],12.5 µM (active)
Nc1c(Oc2ccccc2)cc(O)c2c1C(=O)c1ccccc1C2=O,outcome,[7],inactive
CC1CC(=O)O1 (configuration not stated),outcome,[7],inactive
O=[N+]([O-])c1ccc(Nc2ccccc2)cc1,outcome,[7],inactive
ClCCCCl,AC50,[7],10.5 µM (active)
c1ccc2sc(SNC3CCCCC3)nc2c1,AC50,[7],13.9 µM (active)
O=C(Cl)OCCOCCOC(=O)Cl,AC50,[7],6.6 µM (active)
O=C(O)C1(c2ccc3c(c2)OC[C@H](Cc2ccc(-c4ccccc4)cc2)[C@H]3O)CCCC1,AC50,[4],13.8 µM (active)
same,AC50,[5],17.7 µM (active)
same,outcome,[8],inactive
N#CCCC(Br)(C#N)CBr (configuration not stated),AC50,[13],19.2 µM (active)
CC(C)[N+](=O)[O-],outcome,[7],inactive
O=c1oc2ccccc2c(O)c1C(CC(O)c1ccc(-c2ccc(Br)cc2)cc1)c1ccccc1 (configuration not stated),AC50,[4],9.57 µM (active)
same,outcome,[7],inactive
CN(C)C(=S)S,AC50,[4],8.6 µM (active)
same,outcome,[17],inactive
CCN(CC)C(=O)C(Cl)=C(C)OP(=O)(OC)OC,AC50,[13],25 µM (active)
OC[P+](CO)(CO)CO,outcome,[7],inactive
O=C(N[C@H]1CN2CCC1CC2)c1ccc2c(c1)OCCO2,outcome,[2],inactive
same,outcome,[3],inactive
same,outcome,[7],inactive
same,outcome,[8],inactive
same,outcome,[20],inactive
same,outcome,[18],inactive
same,outcome,[15],inactive
